Source: PubChem BioAssay (EPA / NIEHS)
Where “and” joins values, the source holds several entries; their conditions need not be identical. Identical values can stand only once. Where a structure was tested more than once in an assay, its records may differ in their call. Calls of active or inactive are those of the source. Rule for the calls: active = hit-call score of the fitted dose curve at least 0.9, where 1 is the maximum; inactive = score below 0.9.

Key:
[1] = read-out: TIMP metallopeptidase inhibitor 1 (TIMP1), TIMP1 (gene 7076); assay: BSK_hDFCGF_TIMP1: BioMAP Diversity Plus: hDFCGF Assay for TIMP metallopeptidase inhibitor 1 (TIMP1) Biomarker Activity (AID 2283062); settings: primary human foreskin fibroblasts; actives raise or lower the signal
Outline: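 ELISA readout of TIMP-1 from human dermal foreskin fibroblast cultures 24 h post-dosing. Curves were fitted in both directions against DMSO baseline, with SRB total-protein staining in parallel cultures as a cytotoxicity check.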

[2] = read-out: Monokine induced gamma interferon (MIG), CXCL9 (gene 4283); assay: BSK_hDFCGF_MIG: BioMAP Diversity Plus: hDFCGF Assay for Monokine induced gamma interferon (MIG) Biomarker Activity (AID 2283063); settings: primary human foreskin fibroblasts; actives raise or lower the signal
Outline: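 Fibroblasts (human foreskin, primary) dosed, 24 h, MIG by ELISA; fit bidirectional vs DMSO.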

[3] = read-out: Matrix Metallopeptidase 1 (MMP1), MMP1 (gene 4312); assay: BSK_hDFCGF_MMP1: BioMAP Diversity Plus: hDFCGF Assay for Matrix Metallopeptidase 1 (MMP1) Biomarker Activity (AID 2283064); settings: primary human foreskin fibroblasts; actives raise or lower the signal
Outline: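 MMP1 levels quantified by ELISA 24 h after dosing human dermal fibroblast cultures, with parallel SRB total-protein staining for overt cytotoxicity. Data fitted in both directions against DMSO baseline.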

[4] = read-out: Vascular cell adhesion molecule 1 (VCAM1), VCAM1 (gene 7412); assay: BSK_hDFCGF_VCAM1: BioMAP Diversity Plus: hDFCGF Assay for Vascular cell adhesion molecule 1 (VCAM1) Biomarker Activity (AID 2283065); settings: primary human foreskin fibroblasts; actives raise or lower the signal
Outline: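 ELISA read-out of VCAM-1 on human skin fibroblasts, 24 h post-dose; gain or loss of signal fitted bidirectionally against DMSO baseline.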

[5] = read-out: Plasminogen activator inhibitor-1 (PAI1), SERPINE1 (gene 5054); assay: BSK_hDFCGF_PAI1: BioMAP Diversity Plus: hDFCGF Assay for Plasminogen activator inhibitor-1 (PAI1) Biomarker Activity (AID 2283066); settings: primary human foreskin fibroblasts; actives raise or lower the signal
Outline: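 Fibroblasts from human foreskin were treated with test chemical. After 24 h, PAI-1 was measured by ELISA. Activity was fitted in both directions relative to DMSO.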

[6] = read-out: Intercellular Adhesion Molecule 1 (ICAM1), ICAM1 (gene 3383); assay: BSK_KF3CT_ICAM1: BioMAP Diversity Plus: KF3CT Assay for Intercellular Adhesion Molecule 1 (ICAM1) Biomarker Activity (AID 2283067); settings: primary human keratinocytes with fibroblasts; actives raise or lower the signal
Outline: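 ELISA readout of ICAM-1; KF3CT human skin co-culture (keratinocytes + foreskin fibroblasts), 24 h post-dose; gain/loss fit vs DMSO baseline.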

[7] = read-out: Interferon-gamma inducible Protein 10 (IP10), CXCL10 (gene 3627); assay: BSK_KF3CT_IP10: BioMAP Diversity Plus: KF3CT Assay for Interferon-gamma inducible Protein 10 (IP10) Biomarker Activity (AID 2283068); settings: primary human keratinocytes with fibroblasts; actives raise or lower the signal
Outline: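 In a primary skin co-culture of keratinocytes and fibroblasts, IP-10 is quantified by ELISA at 24 h after dosing. SRB staining of parallel wells monitors overt toxicity. Curves are fitted both directions against DMSO.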

[8] = BSK_KF3CT_SRB: Viability Assessment in the BioMAP Diversity Plus: KF3CT Assay (AID 2283069); settings: primary human keratinocytes with fibroblasts;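 note: total protein by sulforhodamine B staining as a cytotoxicity measure; read 24 h after compound addition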
Outline: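 Cytotoxicity was gauged by SRB staining (0.1% SRB, 10% TCA fixation, 560 nm) of parallel cultures at 24 h. The cells were primary human skin keratinocytes co-cultured with fibroblasts, and activity was fitted in both directions against DMSO.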

[9] = read-out: Interleukin-1 alpha (IL1a), IL1A (gene 3552); assay: BSK_KF3CT_IL1a: BioMAP Diversity Plus: KF3CT Assay for Interleukin-1 alpha (IL1a) Biomarker Activity (AID 2283070); settings: primary human keratinocytes with fibroblasts; actives raise or lower the signal
Outline: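 IL-1a was detected by ELISA 24 h after chemical treatment of a co-culture of human skin keratinocytes and foreskin fibroblasts. Gain or loss of signal was fitted against the DMSO baseline.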

[10] = read-out: TIMP metallopeptidase inhibitor 2 (TIMP2), TIMP2 (gene 7077); assay: BSK_KF3CT_TIMP2: BioMAP Diversity Plus: KF3CT Assay for TIMP metallopeptidase inhibitor 2 (TIMP2) Biomarker Activity (AID 2283071); settings: primary human keratinocytes with fibroblasts; actives raise or lower the signal
Outline: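 Chemicals were dosed onto human skin primary co-cultures of keratinocytes and foreskin fibroblasts, and TIMP-2 was measured by ELISA after 24 hours. Activity in either direction was fitted relative to DMSO.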

[11] = read-out: Transforming growth factor beta 1 (TGFb1), TGFB1 (gene 7040); assay: BSK_KF3CT_TGFb1: BioMAP Diversity Plus: KF3CT Assay for Transforming growth factor beta 1 (TGFb1) Biomarker Activity (AID 2283072); settings: primary human keratinocytes with fibroblasts; actives raise or lower the signal
Outline: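 KF3CT co-culture (keratinocytes + fibroblasts), 24 h exposure → TGF-b1 ELISA → bidirectional fit, DMSO = baseline. Parallel SRB total-protein staining (0.1% SRB, 10% TCA fixation, 560 nm) for cytotoxicity.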

[12] = read-out: C-C motif chemokine 2 (Homo sapiens) (UniProt P13500); assay: BSK_KF3CT_MCP1: BioMAP Diversity Plus: KF3CT Assay for Monocyte Chemoattractant Protein 1 (MCP1/CCL2) Biomarker Activity (AID 2283073); settings: primary human keratinocytes with fibroblasts; actives raise or lower the signal
Outline: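 KF3CT skin co-culture (keratinocytes/foreskin fibroblasts), 24 h post-dose; MCP-1 by ELISA; gain/loss of signal fit bidirectionally vs DMSO baseline.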

[13] = read-out: urokinase plasminogen activator (uPA), PLAU (gene 5328); assay: BSK_KF3CT_uPA: BioMAP Diversity Plus: KF3CT Assay for urokinase plasminogen activator (uPA) Biomarker Activity (AID 2283075); settings: primary human keratinocytes with fibroblasts; actives raise or lower the signal
Outline: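 ELISA read-out of uPA 24 h after dosing human skin keratinocytes co-cultured with foreskin fibroblasts. Signal change fitted both ways relative to DMSO; sulforhodamine B on parallel cultures marks overt cytotoxicity.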

CD40, CD40 (gene 958) = assay: BSK_LPS_CD40: BioMAP Diversity Plus: LPS Assay for CD40 Biomarker Activity (AID 2283076); settings: primary human HUVEC with PBMC; actives raise or lower the signal
Outline: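 ELISA readout of CD40 in HUVEC/PBMC co-culture (BSK_LPS system), 24 h post-dosing; bidirectional curve fit, DMSO baseline; parallel SRB total-protein staining for cytotoxicity.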

[14] = read-out: E-selectin (Homo sapiens) (UniProt P16581); assay: BSK_LPS_Eselectin: BioMAP Diversity Plus: LPS Assay for Eselectin Biomarker Activity (AID 2283077); settings: primary human HUVEC with PBMC; actives raise or lower the signal
Outline: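 ELISA readout of E-selectin, 24 h post-dose, HUVEC + PBMC co-culture (LPS system). Gain or loss of signal vs DMSO baseline, bidirectional fit.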

[15] = read-out: Interleukin-8 (IL8), CXCL8 (gene 3576); assay: BSK_LPS_IL8: BioMAP Diversity Plus: LPS Assay for Interleukin-8 (IL8) Biomarker Activity (AID 2283078); settings: primary human HUVEC with PBMC; actives raise or lower the signal
Outline: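 HUVEC + PBMC co-culture, LPS-activated; test chemicals dosed, IL-8 read by ELISA at 24 h. Bidirectional curve fit vs DMSO baseline (gain or loss of signal).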

[16] = BSK_LPS_SRB: Viability Assessment in the BioMAP Diversity Plus: LPS Assay (AID 2283079); settings: primary human HUVEC with PBMC;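 note: total protein by sulforhodamine B absorbance as a cytotoxicity measure; measured one day after compound addition; fitted in both directions against DMSO so loss or gain of signal counts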
Outline: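 HUVEC + PBMC co-culture, LPS-stimulated; compound 24 h. 10% TCA fix, 0.1% SRB stain, A560. Bidirectional fit vs DMSO.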

[17] = read-out: Interleukin-1 alpha (IL1a), IL1A (gene 3552); assay: BSK_LPS_IL1a: BioMAP Diversity Plus: LPS Assay for Interleukin-1 alpha (IL1a) Biomarker Activity (AID 2283080); settings: primary human HUVEC with PBMC; actives raise or lower the signal
Outline: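 HUVEC/PBMC co-culture, LPS system; 24 h after dosing; IL-1a by ELISA; gain or loss of signal fitted bidirectionally vs DMSO baseline.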

[18] = read-out: Monocyte Chemoattractant Protein-1 (MCP1), CCL2 (gene 6347); assay: BSK_LPS_MCP1: BioMAP Diversity Plus: LPS Assay for Monocyte Chemoattractant Protein-1 (MCP1) Biomarker Activity (AID 2283081); settings: primary human HUVEC with PBMC; actives raise or lower the signal
Outline: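 ELISA read-out of MCP-1 after 24 h chemical dosing of a human umbilical vein endothelial cell/peripheral blood mononuclear cell co-culture stimulated with LPS. Gain or loss of signal fitted relative to DMSO controls.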

[19] = read-out: Matrix Metallopeptidase 9 (MMP9), MMP9 (gene 4318); assay: BSK_KF3CT_MMP9: BioMAP Diversity Plus: KF3CT Assay for Matrix Metallopeptidase 9 (MMP9) Biomarker Activity (AID 2283074); settings: primary human keratinocytes with fibroblasts; actives raise or lower the signal
Outline: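 MMP-9 quantified by ELISA after 24 h chemical treatment of primary human skin keratinocyte/fibroblast co-cultures; gain or loss fitted against DMSO, with parallel SRB staining (0.1% SRB, 560 nm) for overt cytotoxicity.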

Measured: AC50

Sequence of E-selectin (Homo sapiens) (P16581 whole entry, looked up): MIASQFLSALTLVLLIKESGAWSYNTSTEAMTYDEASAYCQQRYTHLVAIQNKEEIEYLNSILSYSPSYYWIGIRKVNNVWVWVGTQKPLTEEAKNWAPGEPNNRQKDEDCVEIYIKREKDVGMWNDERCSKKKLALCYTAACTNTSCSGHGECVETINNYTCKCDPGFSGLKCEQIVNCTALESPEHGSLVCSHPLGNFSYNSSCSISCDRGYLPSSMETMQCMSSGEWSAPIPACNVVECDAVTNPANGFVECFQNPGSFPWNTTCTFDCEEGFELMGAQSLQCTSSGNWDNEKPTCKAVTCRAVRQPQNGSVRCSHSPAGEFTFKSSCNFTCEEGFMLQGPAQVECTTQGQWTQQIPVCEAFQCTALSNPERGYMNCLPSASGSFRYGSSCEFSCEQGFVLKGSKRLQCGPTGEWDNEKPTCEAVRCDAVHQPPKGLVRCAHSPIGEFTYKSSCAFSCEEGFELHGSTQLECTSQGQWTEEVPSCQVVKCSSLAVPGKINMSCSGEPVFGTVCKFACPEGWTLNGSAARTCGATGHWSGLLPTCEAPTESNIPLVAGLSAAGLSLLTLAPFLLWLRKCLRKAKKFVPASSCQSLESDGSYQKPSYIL

COC1=CC(=O)C[C@@H](C)[C@]12Oc1c(Cl)c(OC)cc(OC)c1C2=O
active: [5] 0.497 µM | [9] 1.98 µM | [12] 0.119 µM
not listed: [19]
inactive: all other assays above

CC1=NN(c2ccccc2)C(=O)C1
not listed: [13] | [19]
inactive: all other assays above

O=C(O)CCC(F)(F)C(F)(F)C(F)(F)C(F)(F)C(F)(F)C(F)(F)F
inactive: [1] | [2] | [3] | [4] | [5] | [6] | [7] | [8] | [9] | [10] | [12] | [19] | [13] | CD40, CD40 (gene 958) | [14] | [16] | [17] | [18]
active: CD40, CD40 (gene 958) 15.6 µM | [15] 30 µM and 51.1 µM and 38.9 µM | [17] 12.9 µM and 30 µM

O=C(c1ccccc1)c1ccccc1
inactive: all assays above

Clc1ccc(Nc2nnc(Cc3ccncc3)c3ccccc23)cc1
active: [10] 3.02 µM | [11] 1.99 µM
not listed: [19]
inactive: all other assays above
